TGFb SMAD3 inh = TGF-b pathway inhibition; AID 588855; Potency, µM (titrated, usually from 46.1 µM), for the others: at the highest dose activity, negative = inhibition, actives largely listed as inhibitors; 410,000 compounds, 1.2% hits; HepG2 CAGA-GFP TGF-b/SMAD3 reporter, GFP fluorescence, 18 h; TGF-beta stimulated, 500 pg/mL final; also: potency is read from the fitted curve at half-maximal effect; % is scaled to controls: 0 for no effect and ±100 for the full control effect; nearly all actives have a fitted effect of over 65% in size
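Smad-responsive CAGA-GFP expression was quantified in HEPG2 cells exposed to compounds and 500 pg/mL final TGF-beta for 18 h at 37 degrees C; unstimulated wells defined full inhibition.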
ASM inhibitor = human S-ASM enzyme inhibition. AID 504937. 340,000 compounds, 0.006% hits. placental ASM, HMU-PC fluorogenic substrate, 60 min. Potency, µM (top dose mostly 57.5 µM), without a hit: at the highest dose activity change, negative = inhibition, usual class: inhibitors. P17405; also: potency is read from the fitted curve at half-maximal effect
Target sequence (P17405 47-631 limits assumed): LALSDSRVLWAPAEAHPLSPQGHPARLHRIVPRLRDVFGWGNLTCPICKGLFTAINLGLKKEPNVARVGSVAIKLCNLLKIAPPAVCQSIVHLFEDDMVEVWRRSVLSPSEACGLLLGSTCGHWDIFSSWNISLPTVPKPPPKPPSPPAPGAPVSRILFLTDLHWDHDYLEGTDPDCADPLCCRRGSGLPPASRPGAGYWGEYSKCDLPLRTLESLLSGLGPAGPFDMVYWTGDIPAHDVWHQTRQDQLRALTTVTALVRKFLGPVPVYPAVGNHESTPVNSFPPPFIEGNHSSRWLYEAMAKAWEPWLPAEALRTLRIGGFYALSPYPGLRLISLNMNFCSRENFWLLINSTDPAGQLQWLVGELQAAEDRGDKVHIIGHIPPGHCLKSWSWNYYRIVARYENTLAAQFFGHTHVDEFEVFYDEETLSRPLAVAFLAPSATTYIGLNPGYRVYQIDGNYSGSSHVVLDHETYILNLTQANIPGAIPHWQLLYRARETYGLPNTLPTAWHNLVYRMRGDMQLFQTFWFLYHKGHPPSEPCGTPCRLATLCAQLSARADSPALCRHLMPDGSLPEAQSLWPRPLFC
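Human placenta-derived ASM preincubated with compound 10 min at room temperature, then reacted with 9 uM (final) fluorogenic HMU-PC substrate for 60 min at 37 C. Stop solution raises pH to 10; fluorescence read at Ex 386/Em 447 nm.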
HepG2 tox = kills HepG2 cells in TGF-b inhibitor counter-screen; HepG2 CAGA-GFP viability, ATP luminescence, 18 h; Potency, µM (doses to about 46.1 µM), inactives show at the highest dose activity change, negative = cytotoxicity, usual class: cytotoxic; 410,000 compounds, 0.76% hits; AID 588856; also: potency is read from the fitted curve at half-maximal effect
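CellTiter-Glo luminescence gave cytotoxicity after 18 hours at 37 degrees C. The cells were HepG2 CAGA-GFP in 1% FBS DMEM, stimulated with 500 pg/mL TGF-beta after compound addition. %Activity was normalised to no-cell wells (complete cell-killing) and DMSO (no toxicity), and curves were fitted and classified.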
IL-1B inflam inh = inhibitors of inflammasome signaling (IL-1 beta secretion). THP-1 LPS/ATP IL-1B secretion, AlphaLISA, 16 h; active compounds read low. 360,000 compounds, 4.7% hits. activity change, % at 57.5 µM; in the data active = activity change below about -50%; inconclusive = mostly about -30% to -49%; also: % is scaled to controls: 0 for no effect and ±100 for the full control effect
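THP-1 cells pretreated 1 hr with compounds (up to 57.5 uM final), then stimulated with LPS (250 ng/mL final) plus ATP (1.25 mM final); secreted IL-1B measured by AlphaLISA after 16 hr, decreased signal indicating inhibition.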
TDP1 cell noCPT = qHTS for Inhibitors of human tyrosyl-DNA phosphodiesterase 1 (TDP1): qHTS in cells in absence of CPT; Potency, µM (doses to about 46.2 µM), inactives show at the highest dose activity change, negative = growth inhibition, most hits filed as inhibitors; 420,000 compounds, 15% hits; DT40 Tdp1-/- hTDP1 cells, no CPT, ATP luminescence, 48 h; AID 686978, 2013; also: potency is read from the fitted curve at half-maximal effect; % is scaled to controls: 0 for no effect and ±100 for the full control effect; nearly all actives have a fitted effect of over 55% in size
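Growth kinetics read by CellTiter-Glo luminescence after ≥48 hr at 37 °C. Cells: DT40 Tdp1-/- stably carrying human TDP1, 400 per well, compound exposure in the absence of CPT (DMSO vehicle).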
DT40 TDP1 CPT = DT40-hTDP1 cell growth loss with CPT; chicken DT40 Tdp1-/-;hTDP1 cells + 20 nM CPT, ATP luminescence, 48 h; Potency, µM (titrated, usually from 46.2 µM), for inactives: at the top dose activity change, negative = growth inhibition, hits mostly inhibitors; 420,000 compounds, 12% hits; AID 686979; also: potency is read from the fitted curve at half-maximal effect; % is scaled to controls: 0 for no effect and ±100 for the full control effect; nearly all actives have a fitted effect of over 55% in size
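Chicken DT40 Tdp1-/- cells complemented with human TDP1, 400 cells/well, exposed to compounds plus 20 nM camptothecin for at least 48 h at 37 C; viability read as ATP content by CellTiter-Glo luminescence.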
* marks the source's active call; other numbers are inactive results; ? = inconclusive; . = not tested or not shown; [ ] = remark or other dose. This is a sample that favours compounds with a hit; in the whole collection about 19% have one here. Unless noted, calls follow the shape of the dose curve; as a rule, active = well fitted curve in the direction sought with a large enough effect; inconclusive = small, poorly fitted or top-dose-only effect, or another doubt; inactive = no such curve, though single readings can be large; an effect the other way counts as inactive or inconclusive.

SMILES	TGFb SMAD3 inh	ASM inhibitor	HepG2 tox	IL-1B inflam inh	TDP1 cell noCPT	DT40 TDP1 CPT
CC(C)N(CCNC(=O)c1ccc(CS(=O)(=O)c2c(Cl)cccc2Cl)o1)Cc1ccccc1	0%	-2%	-21%	-8	?	21µM*
CCOc1ccc(OCC)c(NC(=O)C2CCCN2S(=O)(=O)c2cccc3cccnc23)c1 (stereo not given)	-9%	-10%	-10%	34	18µM*	15µM*
Cc1ccc(-n2cc(-c3ccccc3)c3c(N4CCCCC4)ncnc32)cc1	-6%	.	-34%	.	23µM*	21µM*
CCCN1CCN(CCCNC(=O)Cn2ncc3c4ccccc4n(C)c3c2=O)CC1	3%	1%	-1%	-17	-17%	-1%
Cc1cc(=O)oc2c3c(cc(OCC(=O)NC4CC4)c12)OC(C)(C)CC3	7%	29%	-6%	-11	-29%	-24%
CCCN1C(=O)/C(=N\OCC(=O)Nc2ccc(C(C)C)cc2)c2ccccc21	-22%	?	-3%	?	?	-15%
COc1cccc(NC(=S)N2CCC(Cc3ccccc3)CC2)c1	?	-6%	-6%	-23	?	21µM*
Cc1cc(C(=O)N2CCC(C)(C(=O)NS(=O)(=O)C3CC3)C2)n(C(C)(C)C)n1 (stereo not given)	?	.	-2%	0	26%	1%
Cc1cnc(C(=O)N2CCc3c([nH]c4ccccc34)C2c2ccc(F)cc2)cn1 (stereo not given)	-26%	-7%	-17%	1	?	-26%
COc1ccc(-c2cc(C(F)(F)F)nc(SCC(=O)NCCc3ccccc3)n2)cc1	-6%	.	2%	.	?	-30%
CCOC(=O)Cc1csc(Nc2c(C)n(C)n(-c3ccccc3)c2=O)n1	25%	1%	-6%	25	-13%	-10%
Cc1ccc(C(=O)N/C(=C\c2sccc2C)C(=O)NCc2ccco2)cc1	29%	-1%	-22%	-4	-19%	19%
OCC1OC(c2ccc(OCc3ccccc3)cc2OCc2ccccc2)C(O)C1O (stereo not given)	-12%	.	-3%	?	9.2µM*	10µM*
CCn1cc(C(=O)NCc2ccco2)c(=O)c2cc(S(=O)(=O)N3CCCCCC3)ccc21	-3%	-12%	-47%	-28	?	21µM*
CCOC(=O)c1cc(CC)sc1NC(=O)COC(=O)C1CCC1	6%	-10%	0%	42	8%	12%
CCCCOC(=O)c1ccc(NS(=O)(=O)c2c(C)nc3scc(C)n3c2=O)cc1	11µM*	.	-29%	.	23µM*	13µM*
O=C(O)C1=C[C@H](c2cccs2)C[C@H](OCc2ccc(CO)cc2)O1	?	12%	1%	21	7%	2%
CCc1ccccc1NC(=O)CSC1=Nc2ccccc2C2=NC(Cc3ccccc3)C(=O)N12 (stereo not given)	-13%	.	-25%	.	?	16µM*
CCOC(=O)C1(CCOc2ccccc2)CCN(Cc2nccn2CC)CC1	-9%	-2%	-22%	-4	?	?
CC(=O)N1CCN(c2ccc(NC(=O)c3ccccc3C)cc2)CC1	5%	1%	0%	-7	9%	5%
COc1ccc(NC(=O)C2(C)Cc3c(-c4cccc(NC(C)=O)c4)ccnc3O2)cn1 (stereo not given)	-6%	.	10%	91	1.5µM*	0.73µM*
COc1ccc(NC(=O)Nc2ccc(OC)cc2)cc1	3%	4%	15%	3	0%	-17%
COc1ccc(NC(=O)COc2cccc3c2CCN(Cc2cccnc2)C3=O)c(OC)c1	?	-4%	-34%	-26	10µM*	12µM*
CCc1ccc(S(=O)(=O)c2c[nH]c3cc(OC)c(OC)cc3c2=O)cc1	1%	.	-3%	.	?	-24%
COc1ccc(C2=NC(c3ccccc3)=Nc3ccc(C)cc3N2)cc1	-2%	.	-17%	.	21µM*	26µM*
SMILES	TGFb SMAD3 inh	ASM inhibitor	HepG2 tox	IL-1B inflam inh	TDP1 cell noCPT	DT40 TDP1 CPT
CC1CCCCC1Nc1ncnc2sccc12 (stereo not given)	2%	5%	-31%	11	?	18µM*
CC1Cc2ccccc2N1C(=O)Cn1c(=O)oc2cc(S(=O)(=O)NC3CCCC3)ccc21 (stereo not given)	-19%	-12%	-15%	-52*	?	?
Cc1ccc(Cn2c(SCC(=O)Nc3cc(C)on3)nc3ccccc3c2=O)cc1	1%	1%	-41%	22	?	?
CC(NC(=O)c1ccc(-c2ccccc2)cc1)C(c1ccccc1)N1CCOCC1 (stereo not given)	-23%	-7%	-22%	0	13µM*	?
CCCCCCCCOC(=O)c1c(CSC(=N)N)n(C)c2cc(Br)c(OC(C)=O)cc12	?	32µM*	11µM*	-3	7.3µM*	6.5µM*
CCOc1cccc(CN2CCC(n3cc(C(=O)N4CCCCC4)nn3)CC2)c1O	.	.	.	.	-10%	12%[9.04 µM]
Cn1c(=O)c2c(nc(N/N=C/c3cccs3)n2Cc2ccccc2)n(C)c1=O	-24%	-1%	-5%	23	23µM*	?
Cc1ccccc1C(=O)N1CCN(c2ccc(NC(=O)c3ccc4c(c3)OCO4)cc2)CC1	-6%	0%	-1%	-131*	13µM*	13µM*
CN(C)c1ccc2c(c1)OC(N)=C(C#N)C2c1cccc(F)c1 (stereo not given)	?	-8%	-8%	-22	0.021µM*	0.021µM*
O=C(COc1coc(CN2CCc3ccccc32)cc1=O)NCCc1ccccc1	3%	1%	-8%	9	18µM*	?
